Assay results published in PubChem BioAssay.

What follows are compounds tested on Plasmodium falciparum Sir2 (PF13_0152, Sir2A) (assay: Plasmodium falciparum Sir2A binding compounds – biochemical, small-molecule microarray, 635 nm fluorescence, primary screen (AID 1098;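 also: score merges spot fluorescence intensity with its signal-to-noise ratio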)). Conditions: fluorescence 635 nm, higher = more signal.

| Compound | composite z-score |
| --- | --- |
| CN(C)C(=O)[C@]1(CCS(=O)(=O)c2ccccc2)N=C(c2ccc(OCCCO)cc2)O[C@@H]1c1ccccc1 | 1.45 |
| CC(C)OC(=O)CC(=O)CC(O)c1ccc([N+](=O)[O-])cc1 (configuration not stated) | 0.541 |
| CCN(CC)c1ccc(N2CC=CC34O[C@@H]5/C=C\CCC(C)OC(=O)C5[C@H]3C(=O)N(C(C)CO)[C@@H]4C2=O)cc1 (some centres not stated) | -0.516 |
| Cc1ccc(C(C)CC(O)C2C=CC3C(=O)N(c4ccccc4)C(=O)C3N2Nc2ccc(C#N)cc2)o1 (configuration not stated) | 0.966 |
| Cc1ccc(F)cc1S(=O)(=O)N[C@@H]1CCN(Cc2cccc3[nH]ccc23)C1 | 0.245 |
| O=C1C2C=CC(C(O)c3ccco3)N(Nc3ccccc3)C2C(=O)N1c1ccccc1 (configuration not stated) | 0.576 |
| CCOC(=O)C1=CCC(c2ccco2)N(S(=O)(=O)c2ccc(C)cc2)C1 (configuration not stated) | 1.04 |
| O=C(NCCN1CCOCC1)[C@@H]1c2ccccc2C(=O)N(Cc2ccccc2)[C@H]1c1ccc(CO)cc1 | 0.84 |
| CCOC(=O)C1=C[C@@H](c2ccccc2)N(S(=O)(=O)c2ccc(C)cc2)[C@H]1c1ccccc1 | 0.394 |
| COCCOC(=O)N1C(=O)[C@@]2(c3cc(C#Cc4ccc(OC)cc4)ccc31)[C@H](c1ccc(OCCO)cc1)N1[C@H](c3ccccc3)[C@H](c3ccccc3)OC(=O)[C@H]1[C@@H]2C(=O)Nc1nc2ccccc2s1 | 0.181 |
| [N-]=[N+]=Nc1ccccc1C[C@]1(C(=O)O)N=C(c2ccc(OCCCO)cc2)O[C@H]1c1ccccc1N=[N+]=[N-] | 0.944 |
| CC=CC(O)C1C=CC2C(=O)NC(=O)C2N1Nc1ccccn1 (configuration not stated) | 0.733 |
